Results: PubChem BioAssay AID488969 (Vanderbilt High Throughput Screening Facility, 2010)
Several values for one entry are separate records, joined by “and”; a condition that tells them apart may be missing. Equal entries are not always repeated. In all, about 110,000 compounds were measured (“z-score”: median about -0.1, highest 2% from about 2 on). What follows is part of a selection rich in the highest values, with near analogues and random picks from the rest. Activity calls are given as the source filed them.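 Rule for the calls: active = z-score in the third read window above 3 or below -3; inactive = the rest.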

Molecular target: Metabotropic glutamate receptor 8 (Rattus norvegicus) (UniProt P70579)
Sequence (P70579 whole entry, looked up): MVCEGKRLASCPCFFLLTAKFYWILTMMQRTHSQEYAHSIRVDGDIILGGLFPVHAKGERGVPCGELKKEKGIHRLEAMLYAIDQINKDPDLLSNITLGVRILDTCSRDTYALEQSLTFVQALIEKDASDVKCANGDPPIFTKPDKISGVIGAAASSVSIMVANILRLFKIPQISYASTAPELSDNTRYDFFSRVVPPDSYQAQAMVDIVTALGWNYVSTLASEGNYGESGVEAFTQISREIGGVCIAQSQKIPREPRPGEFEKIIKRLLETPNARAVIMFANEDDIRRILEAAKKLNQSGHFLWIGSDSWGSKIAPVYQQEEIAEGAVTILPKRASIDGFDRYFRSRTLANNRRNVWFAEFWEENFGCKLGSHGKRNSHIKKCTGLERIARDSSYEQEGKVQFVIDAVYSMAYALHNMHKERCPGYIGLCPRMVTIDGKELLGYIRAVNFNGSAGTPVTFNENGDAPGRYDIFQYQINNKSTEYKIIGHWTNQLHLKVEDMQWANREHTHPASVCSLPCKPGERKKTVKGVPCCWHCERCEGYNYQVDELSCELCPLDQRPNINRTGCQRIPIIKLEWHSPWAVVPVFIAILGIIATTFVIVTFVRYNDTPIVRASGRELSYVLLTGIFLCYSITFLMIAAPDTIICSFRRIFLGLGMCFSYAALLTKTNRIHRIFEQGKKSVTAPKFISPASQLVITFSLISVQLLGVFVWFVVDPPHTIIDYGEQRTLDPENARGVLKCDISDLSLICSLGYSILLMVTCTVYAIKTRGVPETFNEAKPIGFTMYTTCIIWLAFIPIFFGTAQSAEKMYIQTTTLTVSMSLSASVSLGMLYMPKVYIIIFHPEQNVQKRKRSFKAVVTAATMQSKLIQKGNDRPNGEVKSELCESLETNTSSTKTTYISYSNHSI
Experiment: mGluR8 Gi/Go-coupled signaling modulation – cell-based, rat, thallium flux, HTS, primary screen (AID 488969)
Details: HEK293 rat mGluR8, GIRK (G protein-gated inwardly rectifying potassium channel) thallium flux, FluoZin2; at 10 µM; stronger effect = higher value; submaximal glutamate (EC20) added with thallium

| Structure (SMILES) | z-score |
| --- | --- |
| CCOC(=O)C1CCCN(C(=O)c2cc(-c3ccc(C)cc3)on2)C1 (stereo not given) | -0.235 |
| COc1ccc(NC(=O)CCCn2c(=S)[nH]c3ccccc3c2=O)cc1 | -0.514 |
| O=C(CN1CCCC1)Nc1ccc(Oc2ccc(NC(=O)CN3CCCC3)cc2)cc1 | 2.7 |
| CCOC(=O)N1CCN(C(=O)c2nc3ccccc3s2)CC1 | 2.8 |
| COc1ccc(C(=O)NC2CCCCCC2)cc1S(=O)(=O)N1CCCc2ccccc21 | -0.00531 |
| S=c1[nH]nc(-c2cc3c(s2)-c2ccccc2CC3)o1 | 16.3 (active) |
| CCOc1ccc(OCCOCCNCCOC)cc1 | 0.0989 |
| O=[N+]([O-])c1ccc(OCC(O)CN2CCN(c3ccccc3F)CC2)cc1 (stereo not given) | -0.357 |
| Cc1ccccc1OCC(=O)N1N=C(C(F)(F)F)CC1(O)C(C)(C)C (stereo not given) | 1.61 |
| Cc1ccc(OCC(=O)Nc2oc(-c3ccccc3)c(-c3ccccc3)c2C#N)cc1 | -0.212 |
| COc1ccc(NC(=O)c2cccnc2Sc2ccccc2)c(OC)c1 | -0.415 |
| CCNCCOC(c1ccccc1)c1ccccc1 | 0.455 |
| O=C(NC(=S)Nc1ccc2c(c1)OCCO2)c1cccc(Br)c1 | 0.945 |
| CCc1nnc(NC(=O)C2CC(=O)N(c3ccc4c(c3)OCCO4)C2)s1 (stereo not given) | -0.124 |
| Cn1c(N2CCCC2)nc2c1c(=O)n(Cc1ccc(Cl)cc1)c(=O)n2C | 3.05 (active) |
| COC(=O)c1cccc(NC(=S)NCc2ccc(Cl)cc2)c1 | 0.53 |
| COCCN(CCOC)C(=O)CC(=O)N(CCOC)CCOC | 0.0459 |
| COc1ccc2cc(C(=O)NCCO)sc(=O)c2c1OC | -0.297 |
| CCn1cc(/C=N/NS(=O)(=O)c2ccc(C)cc2)c(C)n1 | -0.045 |
| Cc1ccccc1N=Nc1ccc(O)c2ncccc12 | 4.67 (active) |
| COc1ccccc1NC(=O)CC1COc2ccccc2O1 (stereo not given) | 0.0423 |
| Fc1ccccc1CNCCC(Cc1ccccc1)c1ccc2c(c1)OCO2 (stereo not given) | 0.733 |

| Structure (SMILES) | z-score |
| --- | --- |
| Cc1cc(F)ccc1NCC(=O)Nc1ccccc1Br | 1.92 |
| COc1ccc(-n2c(Cc3cccn3C)nnc2SCC(=O)NCCc2ccccc2)cc1 | -0.482 |
| COc1ccc(NC(=S)NCc2ccco2)cc1 | -0.0213 |
| CS(=O)(=O)NCc1csc(-c2ccccc2)n1 | 2.26 |
| Cc1[nH]n(-c2ccccc2)c(=O)c1C=Nc1cccc2cccnc12 | 0.652 |
| CN1CCN(C(=S)NC(=O)/C=C/c2cccc3ccccc23)CC1 | 2.03 |
| Cc1cc(C)c2c(c1)-c1c(ssc1=S)C(C)(C)N2C(=O)CN1C(=O)c2ccccc2C1=O | 0.383 |
| O=C(c1ccc2c(=O)n(C3CCCC3)c(=S)[nH]c2c1)N1CCc2ccccc21 | 9.93 (active) |
| O=C(Nc1ccc(F)cc1)c1ccc(-n2ccnc2)nc1 | -0.238 |
| O=C(C1CCCN1S(=O)(=O)c1cccc2cccnc12)N1CCN(c2ccccc2)CC1 (stereo not given) | -0.0642 |
| Fc1ccccc1CSc1nc2ncc(Br)cc2[nH]1 | 1.26 |
| Cc1cc(/C=C(\C#N)C(=O)NC2CC2)c(C)[nH]1 | 0.155 |
| CCOc1ccc(-c2nnn(CC(=O)c3cc(OC)ccc3OC)n2)cc1 | 1.52 |
| OCCn1c(SC2CCCCC2)nc2ccccc21 | 0.162 |
| COc1cccc(C2CC(c3ccc(F)cc3)Nc3nc(N)nn32)c1 (stereo not given) | 0.0383 |
| O=C(NNC(=O)c1ccc(Cl)cc1Cl)c1ccncc1 | 0.97 |
| COCCN(C(=O)Cc1cccs1)C(C(=O)NCc1ccc(OC)cc1)c1ccccc1 (stereo not given) | 3.95 (active) |
| O=C(O)CSc1cccc2cccnc12 | -0.347 and 0.372 |
| O=C(CN1C(=O)/C(=C/c2ccccc2F)Oc2ccccc21)N1CCN(c2ccccn2)CC1 | 6.44 (active) |
| O=C(NCc1cn(-c2ccccc2)nc1-c1ccccc1)c1cccc([N+](=O)[O-])c1 | -0.314 |
| Cc1nc(NC2=NCN(CC3CCCO3)CN2)nc2ccccc12 (stereo not given) | 0.234 |
| O=C(CCl)c1ccc(Cc2ncc(C(F)(F)F)cc2Cl)s1 | -0.0387 |

| Structure (SMILES) | z-score |
| --- | --- |
| COc1ccccc1CC(=O)N1CCN(c2cccc(C(F)(F)F)c2)CC1 | 0.359 |
| Cc1ccc(NC(=O)c2csnn2)c(C)c1 | 0.804 |
| CCOC(=O)C1CCCN(C(=O)c2cccs2)C1 (stereo not given) | -0.161 |
| N#Cc1ccc(N2CCc3ccccc3C2)c([N+](=O)[O-])c1 | 0.175 |
| CN(C)C(C)(C)C#CCCCCC#CC(C)(C)N(C)C | -0.195 |
| O=C(c1cc(-c2ccccc2Cl)on1)N1CCN(C(=O)c2ccco2)CC1 | 0.424 |
| Cc1cc(/C=N/NC(N)=O)c(C)c(CO)c1 | -0.0977 |
| Cc1cccc(C)c1OCC(O)CN1CCC(CN2C(=O)c3cccc4cccc(c34)C2=O)CC1 (stereo not given) | 2.99 |
| Cc1cccc(OCc2nnc(SCC(=O)N3CCc4ccccc43)n2C)c1 | 2.88 |
| O=C(CCSc1ccccc1)Nc1nccs1 | 0.115 |
| O=c1c2ccccc2c(C=NCc2ccccn2)c(O)n1-c1ccccc1 | 9.73 (active) |
| CCN1CCN(Cc2ccccc2NC(=O)Nc2ccc(C)cc2)CC1 | 0.088 |
| Cc1ccc(S(=O)(=O)NCCC(=O)NC2CCCC2)cc1 | 0.757 |
| O=C(Cn1c(C(F)(F)F)nc2ccccc21)OCC(=O)c1c[nH]c2ccccc12 | -0.594 |
| N#CC1=C(S)N(c2ccccc2)C(c2ccc(-c3cccc(Cl)c3)o2)NC1=O (stereo not given) | -0.292 |
| CCc1ccc2c(c1)C1(NN=C(c3ccc(C)cc3)S1)C(=O)N2 (stereo not given) | 3.15 (active) |
| COc1cc2c(cc1OC)CN(C(=O)C(C)(C)C)CC2 | -0.104 |
| CCOC(=O)c1c(NC(=O)c2noc3c2CCCC3)sc(C)c1C | -0.285 |
| COc1ccc(-c2noc(CCC(=O)NC3CCN(Cc4ccccc4)CC3)n2)cc1 | 0.924 |
| O=C(/C=C/c1ccc(F)cc1)N1CCCN(C(=O)/C=C/c2ccc(F)cc2)CC1 | -0.668 |
| O=C(CSc1nnc(-c2cnccn2)n1Cc1ccco1)c1ccccc1 | 2.15 |
| COc1cc(/C=C2\SC(=S)N(CC(=O)Nc3ccccn3)C2=O)cc(OC)c1OC | -0.0617 |

| Structure (SMILES) | z-score |
| --- | --- |
| CCN1CCN(c2ncnc3c2cnn3-c2ccccc2)CC1 | 0.0325 |
| CCOc1ccc(C(=O)NC(=S)N2CCN(c3ccc(C(F)(F)F)cc3[N+](=O)[O-])CC2)cc1 | 0.854 |
| Cc1ccc2c(Cn3cc(C(F)(F)F)cc(Cl)c3=O)cc(=O)oc2c1 | -0.249 |
| CCC(C(=O)NC1CCCC1)N(C(=O)Cn1nnc(-c2ccc(C)cc2)n1)C1CCCC1 (stereo not given) | -0.114 |
| Cn1c(NC(=O)Cc2cccs2)cc(=O)n(C)c1=O | 0.422 |
| Cc1ccc(Cl)cc1NC(=O)CSC(N)=O | 0.476 |
| Cc1ccc(N=Nc2c(N)[nH]n3c(=O)c4c(nc23)CCCC4)cc1 | -0.696 |
| Cn1c(=O)cc(SCC(=O)NCCC2=CCCCC2)c2ccc(Cl)cc21 | -0.0516 |
| C=CCn1c(SCC(=O)Nc2sccc2C(N)=O)nc2ccc(Cl)cc2c1=O | 5.23 (active) |
| CC12CCC(C(=O)N3CCCc4ccccc43)(OC1=O)C2(C)C (stereo not given) | -0.143 |
| O=C(NCCCn1ccnc1)Nc1ccc(Cl)cc1Cl | -0.326 |
| C=CCNC(=S)NNC(=O)c1ccc(OCCCC)cc1 | -0.162 |
| Cc1ccc(Nc2nc(N)c([N+](=O)[O-])c(NCc3ccco3)n2)cc1C | 0.169 |
| C=CCn1c(SCn2nnc3ccccc3c2=O)nnc1-c1ccc(Br)cc1 | 0.482 |
| CCn1cc(CNC(=O)CCSc2nc(-c3ccco3)cc(C(F)(F)F)n2)cn1 | -0.23 |
| O=C(CC1NCCNC1=O)OCCCc1ccccc1 (stereo not given) | 1.22 |
| Cc1nn(Cc2ccc(Br)cc2)c(C)c1NC(=O)c1nn(C)cc1Cl | -0.296 |
| CC(C)Oc1cccc(C(=O)NC(=S)Nc2cccc(C(F)(F)F)c2)c1 | 0.755 |
| CCCN1CCN(C(=O)c2cn(CC(C)C)c(=O)c3cc(OC)c(OC)cc23)CC1 | -0.37 |
| OCCCc1nc2n(n1)C(c1ccccc1Cl)C=C(c1cccs1)N2 (stereo not given) | -1.48 |
| Cc1cc2occ(CC(=O)NC3CCCc4ccccc43)c2cc1C (stereo not given) | 0.0042 |
| CC(C)CC(=O)Nc1ccc(C(=O)NNC(=O)C(c2ccccc2)c2ccccc2)cc1 | -0.258 |

| Structure (SMILES) | z-score |
| --- | --- |
| N#Cc1c2n(c3c(=S)nc[nH]c13)CCCCC2 | 2.2 |
| Cc1nc2cc(C(=O)OCC(=O)Nc3cccc(Cl)c3)ccc2n1-c1ccccc1 | 2.18 |
| Cc1ccc(C)c(OCC(O)CN2C(C)CCCC2C)c1 (stereo not given) | 3.05 (active) |
| Cc1ccc(C)c(-n2[nH]c3c4c(ccc3c2=O)C(=O)c2ccccc2C4=O)c1 | 0.0628 |
| CCCCOc1ccc(C(=O)OC2CC(C)N(C)CC2C)cc1 (stereo not given) | 3.48 (active) |
| Nn1c(SCc2ccccc2)nnc1-c1ccccn1 | 0.00631 |
| CCOc1ccc(C2NC(=O)c3n[nH]c(C)c32)cc1 (stereo not given) | 0.931 |
| COCCCNC(=O)c1cccc(NC(=O)c2ccccc2)c1 | -0.13 |
| Nc1nonc1C(=O)NCCNCc1cc(Br)ccc1OCc1ccc(F)cc1 | 0.587 |
| CCCCOC(=O)c1ccc(NC(=O)/C=C/c2cccs2)cc1 | -0.063 |
| O=C(CN1CCCC1)Nc1c2c(nc3ccccc13)N(Cc1ccccc1)CC2 | 1.74 |
| CCN1C(=O)/C(=C\N2CCCc3ccccc32)SC1=S | -0.289 |
| C=CCn1c(-c2csc3c2CCC(C)C3)n[nH]c1=S (stereo not given) | 0.494 |
| C/C(CC(=O)Nc1ccccn1)=N\NC(=O)c1ccc2ccccc2c1 | -0.53 |
| Cc1cc(C)c(Cn2cnc(-c3ccc([N+](=O)[O-])cc3)c2)c(C)c1 | -0.0263 |
| COc1ccc(Cl)cc1NC(=O)NC(C)c1ccncc1 (stereo not given) | -0.275 |
| Cc1ccc(O)c(C(=O)/C=C/c2ccc3c(c2)OCCCO3)c1 | 0.653 |
| COc1ccc(CN(Cc2nc3ccccc3c(=O)[nH]2)C(=O)NC2CCCCC2)cc1 | -0.301 |
| O=C1NC(=Nc2ccccc2)S/C1=C\C=C\c1ccco1 | 0.075 |
| CCOC(=O)N1CCC(N2C(=O)c3ccccc3C2Nc2ccc3c(C)cc(=O)oc3c2)CC1 (stereo not given) | 4.01 (active) |
| O=C(NC(=S)Nc1ccc(Oc2ccc(Cl)cc2)cc1)c1ccccc1 | 3.94 (active) |
| CC1CCCCC1NC(=S)NC(=O)c1ccccc1Br (stereo not given) | 0.799 |
